Test results taken from PubChem BioAssay (NCI).
“And” between values parts separate entries of the source, which are not always exact repeats. Identical values can stand only once. The panel holds about 79,000 compounds, 15% with a hit somewhere; the sample as a whole holds those more often. A structure can be active in one record and inactive in another. The source made the active and inactive calls. Cut-off read from the data, not from the text of the source: active = growth inhibition above about 70%; inactive = the rest.

Test: NCI Yeast Anticancer Drug Screen. Data for the sgs1 strain (AID 173);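 note: 0% = growth of vehicle-only control cultures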
Details: S. cerevisiae sgs1 mutant, at 100.0 µM, stronger effect = higher value
Method in brief: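 Yeast mutant strains carrying defined defects in DNA damage repair or cell cycle control were exposed to test compounds. Growth inhibition was scored against vehicle-treated controls.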

SMILES | growth inhibition
COc1ccc(/C=C2\CCc3ccccc3C2=O)cc1OC | 93% (active)
O=Cc1ccccc1B(O)O | 99% (active)
CC(=O)CC[N+](C)(C)C | 23% (inactive)
O=C(O)[C@H]1[C@@H](C2CCCCC2)O[C@@H](C2CCCCC2)O[C@H]1C(F)(F)F | 1% (inactive)
CN(NC(=O)/C(=C/C=C/c1ccccc1)NC(=O)c1ccccc1)C1=C(Cl)C(=O)[N+](c2ccccc2)=CC1 | 69% (inactive)
CCCCOc1ccc(Nc2c3ccccc3nc3ccccc23)cc1 | 82% (active)
N#C/C(=C1C=C/C(=N\O)C(Cl)=C\1)c1ccccc1 | 33% (inactive)
COc1ccc(C(=O)OCCc2ccccc2)cc1 | -4% (inactive)
Cc1c2ccncc2c(C)c2c1oc1ccccc12 | 95% (active)
CCCC#CCOC(=O)c1cc([N+](=O)[O-])cc([N+](=O)[O-])c1 | 99% (active)
Nc1nc(Nc2ccccc2)nc(Nc2ccccc2)n1 | 97% (active)
COc1ccc(/C=C2\S/C(=N/Nc3nc(-c4ccccc4)cs3)NC2=O)cc1OC | 92% (active)
CC(O)CN1C(=O)c2cccc3cc([N+](=O)[O-])cc(c23)C1=O (stereo unspecified) | 30% (inactive)
Cn1c(COc2ccc(/C=N/NC(=O)CCC(=O)N/N=C/c3ccc(OCc4c[n+]5ccccc5n4C)cc3)cc2)c[n+]2ccccc12 | 96% (active)
COC1=C(N=[N+]=[N-])C(=O)c2ncccc2C1=O | 94% (active)
CCN(CC)c1ccc(N=Nc2cc(S(=O)(=O)O)ccc2O)c(O)c1 | -15% (inactive)
O=C1C(C(O)(C(F)(F)F)C(F)(F)F)CCC1C(O)(C(F)(F)F)C(F)(F)F (stereo unspecified) | 43% (inactive)
CN(C)CCNC(=O)c1cccc2nc3c(ccc4ccccc43)nc12 | 98% (active)
O=S(=O)(CCC[C@H]1[C@@H](CCOCc2ccccc2)C2CCCN1O2)c1ccccc1 (stereo partly specified) | 41% (inactive)
CCC(C)/C(C)=N/NC(N)=O (stereo unspecified) | 2% (inactive)
Nc1c([N+](=O)[O-])cc2c3c(cccc13)CC2 | 65% (inactive)
CC1=Cc2ccc(C)cc2C(=O)C1=O | 99% (active)
C=Cc1c(C)c(O)cc2c1-c1ccc(O)c(C)c1CC2 | 99% (active)
NCC(O)CSCc1ccc(Cl)cc1 (stereo unspecified) | 42% (inactive)
C[n+]1c(-c2ccc(NC(=O)c3ccc(C(=O)Nc4ccc(-c5cn6ccccc6[n+]5C)cc4)cc3)cc2)cn2ccccc21 | 93% (active)
CNC(=O)OCc1c(COC(=O)NC)c(C)n(-c2ccc(Cl)c(Cl)c2)c1C | 98% (active)
[O-]c1c2cc(-[n+]3c(-c4ccccc4)cc(-c4ccccc4)cc3-c3ccccc3)cc1COCCOCCOCCOCCOC2 | 71% (active)
C[Si](C)(C)Cc1ccccc1C(=O)O | 99% (active)

Test: NCI Yeast Anticancer Drug Screen. Data for the mlh1 rad18 strain (AID 175)
Details: S. cerevisiae mlh1 rad18 strain growth inhibition; at 5.0 µM (retest, dose inferred, filed as 0.5); stronger effect = higher value
Method in brief: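 Growth inhibition of the yeast strain was measured after compound exposure and expressed relative to vehicle-treated controls. The strain carries defined defects in DNA damage repair.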

SMILES | growth inhibition
COc1ccc(/C=C2\CCc3ccccc3C2=O)cc1OC | 10% (inactive)
CC(C)c1ccc(O)c(=O)cc1 | 5% (inactive) and 6% (inactive) and 2% (inactive)
O=Cc1ccccc1B(O)O | -48% (inactive)
OCC(O)C(O)C(O)C(O)c1nc2ccccc2[nH]1 (stereo unspecified) | -1% (inactive) and -11% (inactive)
CC(=O)CC[N+](C)(C)C | 26% (inactive)
O=C(O)[C@H]1[C@@H](C2CCCCC2)O[C@@H](C2CCCCC2)O[C@H]1C(F)(F)F | -3% (inactive)
CN(NC(=O)/C(=C/C=C/c1ccccc1)NC(=O)c1ccccc1)C1=C(Cl)C(=O)[N+](c2ccccc2)=CC1 | -2% (inactive)
CCCCOc1ccc(Nc2c3ccccc3nc3ccccc23)cc1 | 26% (inactive)
N#C/C(=C1C=C/C(=N\O)C(Cl)=C\1)c1ccccc1 | 45% (inactive)
COc1cccc2c1C(=O)c1c(O)c3c(c(O)c1C2=O)CC(O)(C(=O)CO)CC3OC1CC(N)C(O)C(C)O1 (stereo unspecified) | -5% (inactive) and 20% (inactive) and 42% (inactive)
COc1ccc(C(=O)OCCc2ccccc2)cc1 | 10% (inactive)
Cc1c2ccncc2c(C)c2c1oc1ccccc12 | 64% (inactive)
CCCC#CCOC(=O)c1cc([N+](=O)[O-])cc([N+](=O)[O-])c1 | 97% (active)
Nc1nc(Nc2ccccc2)nc(Nc2ccccc2)n1 | 0% (inactive)
COc1ccc(/C=C2\S/C(=N/Nc3nc(-c4ccccc4)cs3)NC2=O)cc1OC | 12% (inactive)
CC(O)CN1C(=O)c2cccc3cc([N+](=O)[O-])cc(c23)C1=O (stereo unspecified) | 25% (inactive)
Cc1cc(SC#N)ccc1O | 9% (inactive) and -4% (inactive) and 1% (inactive)

SMILES | growth inhibition
Cn1c(COc2ccc(/C=N/NC(=O)CCC(=O)N/N=C/c3ccc(OCc4c[n+]5ccccc5n4C)cc3)cc2)c[n+]2ccccc12 | -15% (inactive)
COC1=C(N=[N+]=[N-])C(=O)c2ncccc2C1=O | 69% (inactive)
CCN(CC)c1ccc(N=Nc2cc(S(=O)(=O)O)ccc2O)c(O)c1 | 42% (inactive)
O=C1C(C(O)(C(F)(F)F)C(F)(F)F)CCC1C(O)(C(F)(F)F)C(F)(F)F (stereo unspecified) | 2% (inactive)
COc1nc(N)c(N=CC(OC(C)=O)C(OC(C)=O)C(COC(C)=O)OC(C)=O)c(=O)n1C (stereo unspecified) | -3% (inactive) and -20% (inactive) and -25% (inactive)
CN(C)CCNC(=O)c1cccc2nc3c(ccc4ccccc43)nc12 | 7% (inactive)
O=S(=O)(CCC[C@H]1[C@@H](CCOCc2ccccc2)C2CCCN1O2)c1ccccc1 (stereo partly specified) | -14% (inactive)
Nc1c([N+](=O)[O-])cc2c3c(cccc13)CC2 | 12% (inactive)
CC1=Cc2ccc(C)cc2C(=O)C1=O | 66% (inactive)
C=Cc1c(C)c(O)cc2c1-c1ccc(O)c(C)c1CC2 | 69% (inactive)
NCC(O)CSCc1ccc(Cl)cc1 (stereo unspecified) | -5% (inactive)
C[n+]1c(-c2ccc(NC(=O)c3ccc(C(=O)Nc4ccc(-c5cn6ccccc6[n+]5C)cc4)cc3)cc2)cn2ccccc21 | 52% (inactive)
Nc1ccccc1SSc1ccccc1N | 80% (active) and 17% (inactive) and 46% (inactive)
CCCCCCCCCCCC[N+](C)(C)C | -4% (inactive) and -5% (inactive) and 4% (inactive)
CNC(=O)OCc1c(COC(=O)NC)c(C)n(-c2ccc(Cl)c(Cl)c2)c1C | 39% (inactive)
[O-]c1c2cc(-[n+]3c(-c4ccccc4)cc(-c4ccccc4)cc3-c3ccccc3)cc1COCCOCCOCCOCCOC2 | 0% (inactive)
